From publication PMC7862700, “An all-to-all approach to the identification of sequence-specific readers for epigenetic DNA modifications on cytosine”

Assays:
Assay in all cases: DAPPL (digital affinity profiling via proximity ligation, sequencing); 10 mM Tris-HCl pH 7.5, 50 mM NaCl, 1 mM DTT, 4% glycerol, room temperature, 30 min; GST-TFs on glutathione beads, 16-mer random dsDNA library, 0.1% formaldehyde crosslink after washing; high values mean tight binding
FLI1 = biological target: T1, FLI1 (Homo sapiens, UniProt Q01543 1-452); conditions: protein: recombinant; tags: N-terminal GST; dsDNA, one strand shown
T1 sequence: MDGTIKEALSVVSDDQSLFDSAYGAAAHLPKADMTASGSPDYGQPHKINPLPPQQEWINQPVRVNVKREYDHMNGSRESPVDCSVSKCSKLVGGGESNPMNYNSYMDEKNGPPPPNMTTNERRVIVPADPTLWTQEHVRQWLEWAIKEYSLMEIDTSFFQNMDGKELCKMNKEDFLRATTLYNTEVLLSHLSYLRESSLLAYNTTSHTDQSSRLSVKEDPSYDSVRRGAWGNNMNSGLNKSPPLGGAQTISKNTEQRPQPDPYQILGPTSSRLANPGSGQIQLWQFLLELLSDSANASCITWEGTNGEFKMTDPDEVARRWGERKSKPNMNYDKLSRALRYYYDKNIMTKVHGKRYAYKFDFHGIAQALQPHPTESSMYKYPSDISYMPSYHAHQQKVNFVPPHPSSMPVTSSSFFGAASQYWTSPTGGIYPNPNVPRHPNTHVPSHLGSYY
Procedure, shortened: (§1)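 Pools were built from human transcription factors expressed in yeast as GST fusions, captured on glutathione beads and DNA-barcoded, along with a tag-only sample. Incubation with 200 nmole of a 16-mer random double-stranded DNA library lasted 30 min at room temperature in Tris/NaCl/DTT/glycerol buffer, and was followed by washing, 0.1% formaldehyde crosslinking, proximity ligation, PCR amplification and Illumina NextSeq500 sequencing. Binding signal is the quotient of each hexamer's read frequency for a factor and its frequency for the tag-only sample.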

ELK1 = biological target: T2, ELK1 (Homo sapiens, UniProt P19419 1-428); conditions: protein: recombinant; tags: N-terminal GST; dsDNA, one strand shown
T2 sequence: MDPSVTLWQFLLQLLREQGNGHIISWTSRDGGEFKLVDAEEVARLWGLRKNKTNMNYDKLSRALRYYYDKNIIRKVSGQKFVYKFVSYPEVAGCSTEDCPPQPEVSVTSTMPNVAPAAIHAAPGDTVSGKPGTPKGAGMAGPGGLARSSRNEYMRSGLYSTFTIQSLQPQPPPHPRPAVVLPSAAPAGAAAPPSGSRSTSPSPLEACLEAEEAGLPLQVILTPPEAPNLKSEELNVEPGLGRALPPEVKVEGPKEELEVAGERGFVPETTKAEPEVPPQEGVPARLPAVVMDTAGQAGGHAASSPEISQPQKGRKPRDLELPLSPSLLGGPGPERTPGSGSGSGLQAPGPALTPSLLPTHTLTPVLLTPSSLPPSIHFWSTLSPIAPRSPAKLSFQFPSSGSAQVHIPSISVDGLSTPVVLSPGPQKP
Procedure, shortened: as §1

GABPA = biological target: T3, GABPA (Homo sapiens, UniProt Q06546 1-454); conditions: protein: recombinant; tags: N-terminal GST; dsDNA, one strand shown
T3 sequence: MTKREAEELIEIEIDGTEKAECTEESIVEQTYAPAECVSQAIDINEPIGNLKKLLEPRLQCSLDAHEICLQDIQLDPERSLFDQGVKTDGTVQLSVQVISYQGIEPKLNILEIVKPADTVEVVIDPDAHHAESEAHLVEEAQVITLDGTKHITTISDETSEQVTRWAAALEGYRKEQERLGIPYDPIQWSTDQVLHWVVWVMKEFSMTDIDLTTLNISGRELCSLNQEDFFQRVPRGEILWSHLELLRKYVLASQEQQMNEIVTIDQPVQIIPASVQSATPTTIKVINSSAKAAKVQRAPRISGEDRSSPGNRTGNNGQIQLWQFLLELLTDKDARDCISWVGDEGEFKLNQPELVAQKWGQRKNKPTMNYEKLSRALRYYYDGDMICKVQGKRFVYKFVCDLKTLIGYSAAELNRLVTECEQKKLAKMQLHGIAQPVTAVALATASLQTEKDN
Procedure, shortened: as §1

ERG = biological target: T4, ERG (Homo sapiens, UniProt P11308 1-479); conditions: protein: recombinant; tags: N-terminal GST; dsDNA, one strand shown
T4 sequence: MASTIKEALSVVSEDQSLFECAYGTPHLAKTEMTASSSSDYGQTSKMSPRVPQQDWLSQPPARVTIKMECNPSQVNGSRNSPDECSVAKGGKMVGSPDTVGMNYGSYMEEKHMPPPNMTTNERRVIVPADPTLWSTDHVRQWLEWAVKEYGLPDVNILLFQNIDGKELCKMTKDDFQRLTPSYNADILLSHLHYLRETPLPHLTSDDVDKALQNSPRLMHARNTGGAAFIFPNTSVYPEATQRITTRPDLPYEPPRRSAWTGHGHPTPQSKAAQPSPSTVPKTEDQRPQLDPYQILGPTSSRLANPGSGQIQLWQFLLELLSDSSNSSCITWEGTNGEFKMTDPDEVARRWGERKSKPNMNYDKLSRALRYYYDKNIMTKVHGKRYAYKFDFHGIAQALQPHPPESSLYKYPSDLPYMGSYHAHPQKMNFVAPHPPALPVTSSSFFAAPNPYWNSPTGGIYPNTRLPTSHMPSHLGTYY
Procedure, shortened: as §1

ELF1 = ELF1 (Homo sapiens, UniProt P32519 1-619); conditions: protein: recombinant; tags: N-terminal GST; dsDNA, one strand shown
Chain of ELF1 (P32519 whole entry): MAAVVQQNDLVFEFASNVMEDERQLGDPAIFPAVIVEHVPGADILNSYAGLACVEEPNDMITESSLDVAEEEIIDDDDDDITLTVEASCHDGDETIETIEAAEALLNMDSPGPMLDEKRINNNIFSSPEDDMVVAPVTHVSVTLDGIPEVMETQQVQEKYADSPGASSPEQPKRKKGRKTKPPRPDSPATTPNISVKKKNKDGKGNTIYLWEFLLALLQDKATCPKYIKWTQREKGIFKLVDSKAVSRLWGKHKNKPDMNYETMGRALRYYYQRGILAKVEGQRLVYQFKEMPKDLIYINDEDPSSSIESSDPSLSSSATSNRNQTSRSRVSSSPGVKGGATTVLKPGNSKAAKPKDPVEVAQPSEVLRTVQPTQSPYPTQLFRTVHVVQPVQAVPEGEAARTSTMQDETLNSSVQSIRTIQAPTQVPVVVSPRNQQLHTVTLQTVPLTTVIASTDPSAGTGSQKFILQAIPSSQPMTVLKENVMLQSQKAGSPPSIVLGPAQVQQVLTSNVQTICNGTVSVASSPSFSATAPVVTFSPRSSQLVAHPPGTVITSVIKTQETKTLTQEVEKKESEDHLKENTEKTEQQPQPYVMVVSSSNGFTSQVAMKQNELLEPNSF
Procedure, shortened: as §1

EHF = biological target: T5, EHF (Homo sapiens, UniProt Q9NZC4 1-300); conditions: protein: recombinant; tags: N-terminal GST; dsDNA, one strand shown
T5 sequence: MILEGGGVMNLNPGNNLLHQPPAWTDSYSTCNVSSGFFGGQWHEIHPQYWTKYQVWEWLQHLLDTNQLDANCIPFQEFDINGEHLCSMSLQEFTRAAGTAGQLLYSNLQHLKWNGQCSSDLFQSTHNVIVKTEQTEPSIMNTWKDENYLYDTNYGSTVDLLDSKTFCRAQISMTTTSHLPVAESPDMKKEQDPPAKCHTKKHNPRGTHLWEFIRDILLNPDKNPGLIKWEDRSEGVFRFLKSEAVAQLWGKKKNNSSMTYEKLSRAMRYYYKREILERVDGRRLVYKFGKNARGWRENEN
Procedure, shortened: as §1

SPIB = SPIB (Homo sapiens, UniProt Q01892 1-262); conditions: protein: recombinant; tags: N-terminal GST; dsDNA, one strand shown
Chain of SPIB (Q01892 whole entry): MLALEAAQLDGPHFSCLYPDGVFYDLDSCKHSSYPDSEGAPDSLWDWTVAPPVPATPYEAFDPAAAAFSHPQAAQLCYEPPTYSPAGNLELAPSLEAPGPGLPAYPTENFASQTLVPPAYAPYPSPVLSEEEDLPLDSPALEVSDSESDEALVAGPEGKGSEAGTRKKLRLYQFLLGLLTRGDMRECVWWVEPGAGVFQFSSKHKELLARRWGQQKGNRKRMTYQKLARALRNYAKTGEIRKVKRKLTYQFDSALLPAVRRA
Procedure, shortened: as §1

ELK3 = biological target: T6, ELK3 (Homo sapiens, UniProt P41970 1-407); conditions: protein: recombinant; tags: N-terminal GST; dsDNA, one strand shown
T6 sequence: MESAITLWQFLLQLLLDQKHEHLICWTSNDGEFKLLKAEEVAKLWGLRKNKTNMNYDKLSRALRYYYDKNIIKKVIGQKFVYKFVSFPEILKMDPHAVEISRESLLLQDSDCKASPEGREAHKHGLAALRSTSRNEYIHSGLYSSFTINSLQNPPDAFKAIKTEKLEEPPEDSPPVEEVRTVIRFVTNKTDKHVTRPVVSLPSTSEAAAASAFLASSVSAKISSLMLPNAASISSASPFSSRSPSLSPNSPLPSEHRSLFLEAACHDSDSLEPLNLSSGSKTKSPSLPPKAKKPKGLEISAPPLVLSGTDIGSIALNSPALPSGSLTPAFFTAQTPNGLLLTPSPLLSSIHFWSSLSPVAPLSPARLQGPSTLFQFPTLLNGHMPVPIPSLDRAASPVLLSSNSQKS
Procedure, shortened: as §1

FEV = biological target: T7, FEV (Homo sapiens, UniProt Q99581 1-238); conditions: protein: recombinant; tags: N-terminal GST; dsDNA, one strand shown
T7 sequence: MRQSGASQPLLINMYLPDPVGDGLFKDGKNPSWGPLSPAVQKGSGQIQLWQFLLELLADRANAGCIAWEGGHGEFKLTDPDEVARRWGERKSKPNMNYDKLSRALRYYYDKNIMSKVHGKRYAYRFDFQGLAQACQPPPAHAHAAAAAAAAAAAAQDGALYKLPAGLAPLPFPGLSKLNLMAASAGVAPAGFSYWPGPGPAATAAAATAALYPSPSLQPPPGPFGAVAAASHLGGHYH
Procedure, shortened: as §1

ETV5 = ETV5 (Homo sapiens, UniProt P41161 1-510); conditions: protein: recombinant; tags: N-terminal GST; dsDNA, one strand shown
Chain of ETV5 (P41161 whole entry): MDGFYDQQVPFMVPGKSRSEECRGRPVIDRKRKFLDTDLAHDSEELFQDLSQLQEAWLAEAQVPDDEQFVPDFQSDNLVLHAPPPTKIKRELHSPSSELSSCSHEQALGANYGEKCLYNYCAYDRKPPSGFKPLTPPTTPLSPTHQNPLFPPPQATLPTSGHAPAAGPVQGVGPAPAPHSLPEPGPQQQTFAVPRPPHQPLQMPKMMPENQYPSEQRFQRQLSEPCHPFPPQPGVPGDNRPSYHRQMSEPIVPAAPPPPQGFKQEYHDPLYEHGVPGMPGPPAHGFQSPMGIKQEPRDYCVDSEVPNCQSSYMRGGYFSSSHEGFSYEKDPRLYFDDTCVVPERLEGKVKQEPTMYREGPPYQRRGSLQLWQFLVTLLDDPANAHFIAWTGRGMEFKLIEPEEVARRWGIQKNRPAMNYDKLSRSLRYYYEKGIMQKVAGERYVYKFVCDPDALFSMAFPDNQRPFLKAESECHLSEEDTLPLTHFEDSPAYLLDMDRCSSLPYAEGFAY
Procedure, shortened: as §1

HSF1 = HSF1 (Homo sapiens, UniProt Q00613 1-529); conditions: protein: recombinant; tags: N-terminal GST; chain copies: 3; dsDNA, one strand shown
Chain of HSF1 (Q00613 whole entry): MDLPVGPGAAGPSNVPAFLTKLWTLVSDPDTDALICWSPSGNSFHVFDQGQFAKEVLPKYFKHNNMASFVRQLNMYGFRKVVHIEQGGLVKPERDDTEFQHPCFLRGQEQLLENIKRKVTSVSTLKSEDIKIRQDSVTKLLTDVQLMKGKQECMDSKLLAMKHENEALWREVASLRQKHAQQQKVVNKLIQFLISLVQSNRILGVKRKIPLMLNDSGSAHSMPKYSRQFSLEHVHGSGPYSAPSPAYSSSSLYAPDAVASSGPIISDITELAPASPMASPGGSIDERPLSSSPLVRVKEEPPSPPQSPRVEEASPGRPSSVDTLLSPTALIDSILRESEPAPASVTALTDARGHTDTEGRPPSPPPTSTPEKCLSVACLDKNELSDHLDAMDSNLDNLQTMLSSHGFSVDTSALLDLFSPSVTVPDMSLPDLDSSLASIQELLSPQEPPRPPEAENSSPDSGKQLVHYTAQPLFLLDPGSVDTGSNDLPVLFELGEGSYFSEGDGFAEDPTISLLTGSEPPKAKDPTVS
Procedure, shortened: as §1

SPIC = biological target: T8, SPIC (Homo sapiens, UniProt Q8N5J4 1-248); conditions: protein: recombinant; tags: N-terminal GST; dsDNA, one strand shown
T8 sequence: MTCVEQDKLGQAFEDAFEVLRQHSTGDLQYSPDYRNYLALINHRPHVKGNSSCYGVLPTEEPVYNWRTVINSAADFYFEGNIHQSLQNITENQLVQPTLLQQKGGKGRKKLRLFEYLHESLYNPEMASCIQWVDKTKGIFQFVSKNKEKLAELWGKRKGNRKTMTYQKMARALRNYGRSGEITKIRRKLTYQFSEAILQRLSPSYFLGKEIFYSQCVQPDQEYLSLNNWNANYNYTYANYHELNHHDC
Procedure, shortened: as §1

ELF4 = ELF4 (Homo sapiens, UniProt Q99607 1-663); conditions: protein: recombinant; tags: N-terminal GST; dsDNA, one strand shown
Chain of ELF4 (Q99607 whole entry): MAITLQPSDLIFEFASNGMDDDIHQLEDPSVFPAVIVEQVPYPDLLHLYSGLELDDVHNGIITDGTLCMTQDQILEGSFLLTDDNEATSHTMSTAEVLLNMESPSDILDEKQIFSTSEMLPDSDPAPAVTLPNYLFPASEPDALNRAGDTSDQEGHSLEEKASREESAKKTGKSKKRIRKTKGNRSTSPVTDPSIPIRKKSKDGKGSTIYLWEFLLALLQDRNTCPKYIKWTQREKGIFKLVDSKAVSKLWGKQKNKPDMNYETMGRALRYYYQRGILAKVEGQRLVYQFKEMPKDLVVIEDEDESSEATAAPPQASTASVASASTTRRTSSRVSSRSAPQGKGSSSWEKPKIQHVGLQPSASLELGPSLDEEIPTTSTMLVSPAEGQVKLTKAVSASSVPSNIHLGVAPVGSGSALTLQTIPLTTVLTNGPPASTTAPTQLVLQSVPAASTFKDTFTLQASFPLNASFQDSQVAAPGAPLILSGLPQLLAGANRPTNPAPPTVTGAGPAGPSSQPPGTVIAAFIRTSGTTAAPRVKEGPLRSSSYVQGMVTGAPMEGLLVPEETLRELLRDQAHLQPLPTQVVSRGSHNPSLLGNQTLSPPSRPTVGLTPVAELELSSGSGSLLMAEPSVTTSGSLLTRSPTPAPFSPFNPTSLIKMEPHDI
Procedure, shortened: as §1

ELK4 = biological target: T9, ELK4 (Homo sapiens, UniProt P28324-2 1-405); conditions: protein: recombinant; tags: N-terminal GST; dsDNA, one strand shown
T9 sequence: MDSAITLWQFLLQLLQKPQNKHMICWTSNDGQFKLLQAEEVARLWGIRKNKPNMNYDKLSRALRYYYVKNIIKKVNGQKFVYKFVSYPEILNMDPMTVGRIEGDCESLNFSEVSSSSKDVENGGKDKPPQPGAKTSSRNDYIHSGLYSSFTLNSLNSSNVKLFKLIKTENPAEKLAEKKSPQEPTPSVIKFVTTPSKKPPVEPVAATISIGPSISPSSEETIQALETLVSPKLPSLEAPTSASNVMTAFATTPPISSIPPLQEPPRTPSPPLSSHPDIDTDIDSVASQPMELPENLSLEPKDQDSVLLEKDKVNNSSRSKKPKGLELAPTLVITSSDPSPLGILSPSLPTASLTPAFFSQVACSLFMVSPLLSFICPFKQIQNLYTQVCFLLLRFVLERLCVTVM
Procedure, shortened: as §1

ETV2 = biological target: T10, ETV2 (Homo sapiens, UniProt O00321 1-342); conditions: protein: recombinant; tags: N-terminal GST; dsDNA, one strand shown
T10 sequence: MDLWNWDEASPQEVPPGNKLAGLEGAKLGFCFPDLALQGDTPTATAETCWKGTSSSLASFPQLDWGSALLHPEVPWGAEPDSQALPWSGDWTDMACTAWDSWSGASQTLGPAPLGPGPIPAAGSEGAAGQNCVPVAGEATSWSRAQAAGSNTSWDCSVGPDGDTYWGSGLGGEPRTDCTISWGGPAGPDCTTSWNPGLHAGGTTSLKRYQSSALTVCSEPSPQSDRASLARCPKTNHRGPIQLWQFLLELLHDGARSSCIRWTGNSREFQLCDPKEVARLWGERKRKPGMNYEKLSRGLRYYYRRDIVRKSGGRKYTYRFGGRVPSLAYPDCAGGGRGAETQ
Procedure, shortened: as §1

ELF3 = biological target: T11, ELF3 (Homo sapiens, UniProt P78545 1-371); conditions: protein: recombinant; tags: N-terminal GST; dsDNA, one strand shown
T11 sequence: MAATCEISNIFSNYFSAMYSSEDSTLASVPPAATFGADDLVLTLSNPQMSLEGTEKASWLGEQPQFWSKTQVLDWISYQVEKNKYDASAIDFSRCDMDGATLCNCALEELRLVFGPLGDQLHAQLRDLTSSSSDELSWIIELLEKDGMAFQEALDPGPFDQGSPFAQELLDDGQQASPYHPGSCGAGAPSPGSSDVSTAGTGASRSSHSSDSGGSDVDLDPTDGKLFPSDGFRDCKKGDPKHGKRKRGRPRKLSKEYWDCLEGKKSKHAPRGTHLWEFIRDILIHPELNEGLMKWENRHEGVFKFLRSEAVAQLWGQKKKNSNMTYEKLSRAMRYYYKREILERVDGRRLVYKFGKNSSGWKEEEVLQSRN
Procedure, shortened: as §1

CRX = CRX (Homo sapiens, UniProt O43186 1-299); conditions: protein: recombinant; tags: N-terminal GST; dsDNA, one strand shown
Chain of CRX (O43186 whole entry): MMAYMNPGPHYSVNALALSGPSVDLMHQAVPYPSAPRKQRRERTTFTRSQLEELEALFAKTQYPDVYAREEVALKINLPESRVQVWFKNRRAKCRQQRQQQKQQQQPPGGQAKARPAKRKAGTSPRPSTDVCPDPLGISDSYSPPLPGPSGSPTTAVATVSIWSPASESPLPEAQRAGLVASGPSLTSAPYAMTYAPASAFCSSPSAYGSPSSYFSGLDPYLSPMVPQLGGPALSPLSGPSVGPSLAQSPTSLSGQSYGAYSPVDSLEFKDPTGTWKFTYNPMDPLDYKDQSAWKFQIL
Procedure, shortened: as §1

ETV1 = ETV1 (Homo sapiens, UniProt P50549 1-477); conditions: protein: recombinant; tags: N-terminal GST; dsDNA, one strand shown
Chain of ETV1 (P50549 whole entry): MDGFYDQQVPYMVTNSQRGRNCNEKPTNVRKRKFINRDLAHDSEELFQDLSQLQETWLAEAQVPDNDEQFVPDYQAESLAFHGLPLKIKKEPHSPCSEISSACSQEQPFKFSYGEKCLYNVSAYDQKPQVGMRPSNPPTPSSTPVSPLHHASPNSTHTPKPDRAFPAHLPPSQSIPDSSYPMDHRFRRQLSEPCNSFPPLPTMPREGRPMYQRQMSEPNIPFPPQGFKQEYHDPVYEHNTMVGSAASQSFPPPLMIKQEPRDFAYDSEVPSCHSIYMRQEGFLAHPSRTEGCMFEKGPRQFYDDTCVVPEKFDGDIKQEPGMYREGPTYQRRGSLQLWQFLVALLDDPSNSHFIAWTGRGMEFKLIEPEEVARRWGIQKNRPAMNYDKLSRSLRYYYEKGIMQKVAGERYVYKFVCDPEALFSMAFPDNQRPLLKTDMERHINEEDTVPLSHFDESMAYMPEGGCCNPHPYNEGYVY
Procedure, shortened: as §1

Sequence: TCGAAT
- binding signal (FLI1): 1 fold enrichment (6-mer frequency, TF over GST control)
- binding signal (ELK1): 1.09 fold enrichment (6-mer frequency, TF over GST control)
- binding signal (GABPA): 1.12 fold enrichment (6-mer frequency, TF over GST control)
- binding signal (ERG): 1.08 fold enrichment (6-mer frequency, TF over GST control)
- binding signal (ELF1): 1.11 fold enrichment (6-mer frequency, TF over GST control)
- binding signal (EHF): 1.02 fold enrichment (6-mer frequency, TF over GST control)
- binding signal (SPIB): 1.07 fold enrichment (6-mer frequency, TF over GST control)
- binding signal (ELK3): 1.15 fold enrichment (6-mer frequency, TF over GST control)
- binding signal (FEV): 1.03 fold enrichment (6-mer frequency, TF over GST control)
- binding signal (ETV5): 1.15 fold enrichment (6-mer frequency, TF over GST control)
- binding signal (HSF1): 2.2 fold enrichment (6-mer frequency, TF over GST control)
- binding signal (SPIC): 1.03 fold enrichment (6-mer frequency, TF over GST control)
- binding signal (ELF4): 1.1 fold enrichment (6-mer frequency, TF over GST control)
- binding signal (ELK4): 1.33 fold enrichment (6-mer frequency, TF over GST control)
- binding signal (ETV2): 1.03 fold enrichment (6-mer frequency, TF over GST control)
- binding signal (ELF3): 1.11 fold enrichment (6-mer frequency, TF over GST control)
- binding signal (CRX): 1.38 fold enrichment (6-mer frequency, TF over GST control)
- binding signal (ETV1): 1 fold enrichment (6-mer frequency, TF over GST control)
